These results are taken from the supplement of paper PMC7366291.

Structures can show the parent of a compound that is named as a salt. ± gives the standard deviation or the standard deviation of the averaged measurements.

Holding throughout (details): 25 µM; exposure: 24-48 hpf
The subject of assay [1] is Danio rerio Tg(wt1b:EGFP) embryo, pronephros. Briefly: glomerular separation, fold change vs DMSO control; higher = glomeruli further apart (abnormal). An outline of the steps:
(§1)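 In HEPES-buffered E3 with 0.003% PTU and 0.5% DMSO, dechorionated Tg(wt1b:EGFP) zebrafish embryos were exposed to 25 μM compound from 24 to 48 hpf at 28.5°C. Pronephroi were then imaged dorsally at 470 nm in 10 z-slices, in 96-well plates filled with agarose. On maximum projections, a Fiji macro turned 16 manually placed reference points into distances and angles, and values more than 2 SD from the feature mean were excluded. Features are fold changes relative to the mean of DMSO-treated embryos from the same day.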

For assay [2] the test system is unchanged. Briefly: glomerular width (mean of left and right), fold change vs DMSO control; higher = wider glomerulus. An outline of the steps: as §1
The test system is the same in assay [3]. Briefly: fraction of imaged embryos annotated as normal kidney; higher = less nephrotoxic; extreme values may be limits of the assay. In a few lines: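 The value given is the share of embryos in each treatment scored as having a normal kidney. To obtain it, dechorionated Tg(wt1b:EGFP) zebrafish embryos were treated from 24 to 48 hpf at 28.5°C with 25 μM compound in 0.5% DMSO, in 5 mM HEPES-buffered E3 with 0.003% PTU. Pronephroi were imaged by widefield fluorescence (470 nm, 10 z-slices), and every embryo was annotated by hand from maximum projections.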

Assay [4] has the same test system. Briefly: pronephric angle neck segment to proximal convoluted tubule (mean of left and right), fold change vs DMSO control; higher = larger pronephric angle. In a few lines: as §1

In turn, `O=C(Nc1ccccc1)OCC(CN1CCCCC1)OC(=O)Nc1ccccc1` (configuration not stated) [Diperodon hydrochloride] showed a glomerular separation in assay [1] of 1.1 ± 0.41. In assay [2], the glomerular width turned out to be 0.984 ± 0.04. Besides, the “fraction of imaged embryos annotated as normal kidney” value (“fraction of imaged embryos annotated” below) in assay [3] is 0.818. Besides, in assay [4], the “pronephric angle neck segment” value worked out at 1.04 ± 0.024.
In the case of `CCCCC[C@H](O)/C=C/[C@H]1[C@H](O)CC(=O)[C@@H]1CCCCCCC(=O)O` [Alprostadil], in assay [1], the glomerular separation came to 1.21 ± 0.52. Moreover, in assay [2], the glomerular width was 0.867 ± 0.036. Moreover, in assay [3], the “fraction of imaged embryos annotated” value amounted to 0.75. Also, the “pronephric angle neck segment” value in assay [4] is 1.09 ± 0.047.
The matching figures for `CC(=O)OCC(=O)[C@@]1(O)CC[C@H]2[C@@H]3CCC4=CC(=O)C=C[C@]4(C)[C@@]3(F)[C@@H](O)C[C@@]21C` [Isoflupredone acetate]: 1.22 ± 0.63, 1.21 ± 0.017, 0.583 and 1.014 ± 0.0048.
Taken in the same sequence, the figures for `COC(=O)[C@@H]1[C@H]2C[C@H]3c4[nH]c5ccccc5c4CCN3C[C@@H]2CC[C@@H]1O` [Yohimbine hydrochloride] were 1.24 ± 0.41, 1.08 ± 0.069, 0.727 and 0.985 ± 0.082.
The matching figures for `C=CCc1ccccc1OCC(O)CNC(C)C` (configuration not stated) [Alprenolol hydrochloride]: 0.823 ± 0.28, 1 ± 0.074, 0.833 and 1.07 ± 0.015.
In the case of `COc1ccc([C@@H]2CC(=O)c3c(O)cc(O[C@@H]4O[C@H](CO[C@@H]5O[C@@H](C)[C@H](O)[C@@H](O)[C@H]5O)[C@@H](O)[C@H](O)[C@H]4O)cc3O2)cc1O` [Hesperidin], the glomerular separation in assay [1] turned out to be 0.827 ± 0.15. This molecule came in with a glomerular width in assay [2] of 0.938 ± 0.045. Besides, in assay [3], the “fraction of imaged embryos annotated” value came out at 0.917. Moreover, the “pronephric angle neck segment” value in assay [4] amounted to 0.981 ± 0.012.
`COc1ccc2c(c1)c(CC(=O)O)c(C)n2C(=O)c1ccc(Cl)cc1` [Indomethacin]: the glomerular separation in assay [1] stood at 3.64 ± 1.7. The molecule also came in with a glomerular width in assay [2] of 0.781 ± 0.045. Besides, the “fraction of imaged embryos annotated” value in assay [3] was 0. The “pronephric angle neck segment” value in assay [4] stood at 1.62 ± 0.03.
The matching figures for `CCN(CC)C(=O)N1CCN(C)CC1` [Diethylcarbamazine citrate]: 0.96 ± 0.28, 0.958 ± 0.028, 0.909 and 1.05 ± 0.02.
Taken in the same sequence, the figures for `O=C1NCN(c2ccccc2)C12CCN(CCCC(c1ccc(F)cc1)c1ccc(F)cc1)CC2` [Fluspirilen] were 2.89 ± 1.3, 0.687 ± 0.11, 0.333 and 1.028 ± 0.0059.
`NC(=O)c1cccnc1` [Nicotinamide] displayed a glomerular separation in assay [1] of 1 ± 0.22. In assay [2], the glomerular width came out at 1.022 ± 0.0032. For the same molecule, in assay [3], the “fraction of imaged embryos annotated” value was 0.909. Besides, the “pronephric angle neck segment” value in assay [4] was 0.985 ± 0.059.
The matching figures for `CN1C2CCCC1CC(NC(=O)c1nn(C)c3ccccc13)C2` (configuration not stated) [Granisetron]: 0.791 ± 0.23, 0.98 ± 0.024, 0.917 and 1.04 ± 0.015.
The matching figures for `C#C[C@]1(OC(C)=O)CC[C@H]2[C@@H]3CCC4=C[C@@H](OC(C)=O)CC[C@@H]4[C@H]3CC[C@@]21C` [Ethynodiol diacetate]: 1.12 ± 0.65, 0.958 ± 0.052, 0.75 and 1.13 ± 0.057.
Taken in the same sequence, the figures for `Nc1ccccc1S(N)(=O)=O` [2-Aminobenzenesulfonamide] were 0.99 ± 0.24, 1.02 ± 0.072, 0.917 and 1.052 ± 0.00059.
For the molecule `CC(=O)OCC(=O)[C@@]1(O)[C@H](C)C[C@H]2[C@@H]3CCC4=CC(=O)C=C[C@]4(C)[C@@]3(F)[C@@H](O)C[C@@]21C` [Dexamethasone acetate], the glomerular separation in assay [1] is 1 ± 0.25. In assay [2], the glomerular width stood at 1.252 ± 0.0072. For the same molecule, the “fraction of imaged embryos annotated” value in assay [3] came out at 1. Moreover, the “pronephric angle neck segment” value in assay [4] was 1.02 ± 0.034.
The matching figures for `C#C[C@]1(OC(C)=O)CC[C@H]2[C@@H]3CCC4=CC(=NO)CC[C@@H]4[C@H]3CC[C@@]21CC` (mixture of isomers) [Norgestimate]: 2.81 ± 1.2, 0.858 ± 0.059, 0.0833 and 1.37 ± 0.015.
Taken in the same sequence, the figures for `Clc1cccc(Cl)c1NC1=NCCN1` [Clonidine hydrochloride] were 0.954 ± 0.35, 1.001 ± 0.0053, 0.583 and 0.96 ± 0.067.
Taken in the same sequence, the figures for `CC1CC(OC(=O)C(O)c2ccccc2)CC(C)(C)N1C` (configuration not stated) [Eucatropine hydrochloride] were 0.748 ± 0.31, 0.975 ± 0.042, 0.917 and 0.9583 ± 0.0057.
Molecule `CC(=O)Oc1cc(C(C)C)c(OCCN(C)C)cc1C` [Moxisylyte hydrochoride] yielded a glomerular separation in assay [1] of 0.853 ± 0.24. The molecule also showed a glomerular width in assay [2] of 1.03 ± 0.0053. For the same molecule, the “fraction of imaged embryos annotated” value in assay [3] came to 0.917. For the same molecule, the “pronephric angle neck segment” value in assay [4] was determined as 0.977 ± 0.068.
The matching figures for `CCCCC(=O)N(Cc1ccc(-c2ccccc2-c2nnn[nH]2)cc1)[C@H](C(=O)O)C(C)C` [Valsartan]: 0.756 ± 0.22, 1.09 ± 0.026, 1 and 0.991 ± 0.021.
The matching figures for `CCC[C@H](N[C@@H](C)C(=O)N1[C@H](C(=O)O)C[C@@H]2CCCC[C@@H]21)C(=O)OCC` [Perindopril]: 0.827 ± 0.34, 1.09 ± 0.028, 0.917 and 0.98 ± 0.026.
With `CC(=O)SCC(Cc1ccccc1)C(=O)NCC(=O)OCc1ccccc1` (configuration not stated) [Racecadotril], the glomerular separation in assay [1] was 1.45 ± 0.84. Also, the glomerular width in assay [2] was found to be 0.819 ± 0.085. The “fraction of imaged embryos annotated” value in assay [3] is 0.167. Besides, in assay [4], the “pronephric angle neck segment” value was determined as 1.365 ± 0.013.
The matching figures for `Cc1c(F)c(N2CCNC(C)C2)cc2c1c(=O)c(C(=O)O)cn2C1CC1` (configuration not stated) [Grepafloxacin]: 0.897 ± 0.35, 1.033 ± 0.0021, 0.75 and 0.985 ± 0.013.
Taken in the same sequence, the figures for `Cc1ccc(/C(=C\CN2CCCC2)c2ccccn2)cc1` [Triprolidine hydrochloride] were 0.823 ± 0.16, 1.035 ± 0.0046, 0.917 and 1.04 ± 0.045.
